Values joined by “and” are separate entries in the source; they are usually repeats but may differ in a detail not shown here. Equal entries are not always repeated. Screen size: about 16,000 compounds; about 120 (0.75%) were called active. Inconclusive results (about 4%) are left out. Calls come from the whole dose curve; as a rule, active = well fitted inhibition curve with a large enough effect; inconclusive = small, poorly fitted or top-dose-only effect; inactive = no such curve, though single readings can be large or run the other way. The full list was thinned out, with actives kept by preference.
Biological target: Rap guanine nucleotide exchange factor 3 (Homo sapiens) (UniProt O95398)
Assay: Validation qHTS for antagonist of cAMP-regulated guanine nucleotide exchange factor 3 (EPAC1); note: nearly all actives have a fitted effect of over 75% in size
Conditions: EPAC1 Rap1B-BODIPY-GDP exchange, fluorescence; series mostly up to 150 µM; activity change, negative = inhibition: at the top concentration
Excerpt: Assay Provider (PI): Xiaodong Cheng Ph.D.
The University of Texas Medical Branch, […], TX
In multi-cellular eukaryotic organisms, the effects of cAMP are transduced by two ubiquitously-expressed intracellular cAMP receptors, the classic protein kinase A/cAMP-dependent protein kinase (PKA/cAPK) and the more recently discovered exchange protein directly activated by cAMP/cAMP-regulated guanine nucleotide exchange factor (EPAC/cAMP-GEF). Both PKA and EPAC are ubiquitously expressed in all tissues, and an increase in intracellular cAMP levels will lead to the activation of both PKA and EPAC. Therefore, careful dissections of the individual role and relative contribution of EPAC and PKA within the overall cAMP signaling in various model systems are critical for further elucidating the mechanism of cAMP signaling. To date no EPAC-specific antagonists and agonist, as well as isoform-specific agonists have been reported, and developing EPAC-specific pharmacological probes to determine the physiological functions that EPAC play in the overall cAMP-mediated signaling remains a major challenge within the research field. Furthermore, identified regulators of EPAC may lead to new mechanism-based therapeutic strategies specifically targeting the EPAC / cAMP-signaling components as EPAC has been implicated to play important roles in major human pathological conditions such as diabetes, heart disease, and cancer.
This qHTS will be used to screen the Molecular Libraries Small Molecule Repository (MLSMR) as a concentration-titration series using the NCGC unique quantitative screening (qHTS) platform to find activators for EPAC1. In addition, this assay will also be used as a counterscreen for the EPAC2 qHTS. This fluorescent based assay is developed and validated for EPAC1 that measures exchange using EPAC effector Rap1 complex with BODIPY-GDP, a GDP analog with a tethered fluorophores. Activators are identified by monitoring the change in fluorescence signal as the exchanged free BODIPY-GDP has a reduced fluorescence compared to Rap1-bound BODIPY-GDP. Increase in signal (activation) is the desired outcome for the EPAC1 agonist while no activity in this assay is desired for the EPAC2 agonist counterscreen.
[1] de Rooij, J., Zwartkruis, F. J., Verheijen, M. H., Cool, R. H., Nijman, S. M., Wittinghofer, A., and Bos, J.L. (1998) Nature 396, 474-477.
Briefly, three uL of reagents (100 nM EPAC1, 250 nM RAP1B-BODIPY-GDP, 50 uM GDP) were dispensed into a 1536-well Greiner black solid-bottom medium binding assay plate. Controls and test compounds (23 nL) were transferred to the plate via a Kalypsys pin tool equipped with a 1536-pin array. The plates were centrifuged at 1,000 rpm for 15 seconds followed by 5 minute incubation at room temperature. The assay plates were read at 5 minute intervals for 30 minutes in the ViewLux plate reader using 480nm excitation and 540nm emission filters. The results were normalized to the […] positive control ATA and DMSO.
Potency is the fitted concentration of half-maximal effect.

Sequence of Rap guanine nucleotide exchange factor 3 (Homo sapiens) (O95398 whole entry, looked up): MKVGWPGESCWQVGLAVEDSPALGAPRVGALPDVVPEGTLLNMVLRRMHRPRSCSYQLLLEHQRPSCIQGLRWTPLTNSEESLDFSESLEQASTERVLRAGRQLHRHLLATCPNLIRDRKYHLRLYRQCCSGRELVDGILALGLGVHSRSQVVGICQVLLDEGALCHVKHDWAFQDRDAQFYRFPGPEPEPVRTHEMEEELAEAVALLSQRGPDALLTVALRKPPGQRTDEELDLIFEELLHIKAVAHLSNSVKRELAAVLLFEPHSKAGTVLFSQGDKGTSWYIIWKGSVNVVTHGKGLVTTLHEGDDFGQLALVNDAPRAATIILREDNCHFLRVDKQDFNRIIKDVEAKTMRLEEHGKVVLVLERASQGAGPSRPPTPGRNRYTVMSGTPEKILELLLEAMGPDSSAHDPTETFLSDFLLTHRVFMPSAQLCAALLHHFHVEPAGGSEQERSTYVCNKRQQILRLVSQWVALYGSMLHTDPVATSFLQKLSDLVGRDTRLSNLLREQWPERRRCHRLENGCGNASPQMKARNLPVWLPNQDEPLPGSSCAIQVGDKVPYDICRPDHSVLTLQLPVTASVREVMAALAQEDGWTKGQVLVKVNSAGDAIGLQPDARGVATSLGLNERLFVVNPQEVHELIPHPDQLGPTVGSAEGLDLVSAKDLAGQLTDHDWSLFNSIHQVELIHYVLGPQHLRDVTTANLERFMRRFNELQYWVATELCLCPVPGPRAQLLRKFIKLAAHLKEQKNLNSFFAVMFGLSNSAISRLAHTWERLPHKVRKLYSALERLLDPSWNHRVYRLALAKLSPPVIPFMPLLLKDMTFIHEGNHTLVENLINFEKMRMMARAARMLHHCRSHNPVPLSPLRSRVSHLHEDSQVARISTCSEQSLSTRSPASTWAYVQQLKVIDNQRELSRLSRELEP

Potency, inactive:
C(=C\c1ccncc1)/c1ccccc1, C#CCN(Cc1nc(N2CCOCC2)c2ccc(Cl)cc2n1)Cc1ccco1, CC(=O)CC(c1ccccc1)c1c(O)c2ccccc2oc1=O (stereo not given), O=C(c1cccc(F)c1)N1CCC2(CCCN(c3ccncc3)C2)CC1

Potency, active:
O=C(OC[C@H]1O[C@@H](OC(=O)c2cc(O)c(O)c(OC(=O)c3cc(O)c(O)c(O)c3)c2)[C@H](OC(=O)c2cc(O)c(O)c(OC(=O)c3cc(O)c(O)c(O)c3)c2)[C@@H](OC(=O)c2cc(O)c(O)c(OC(=O)c3cc(O)c(O)c(O)c3)c2)[C@@H]1OC(=O)c1cc(O)c(O)c(OC(=O)c2cc(O)c(O)c(O)c2)c1)c1cc(O)c(O)c(OC(=O)c2cc(O)c(O)c(O)c2)c1 11.2 µM, CC1(COc2ccc(C[C@H]3SC(=O)NC3=O)cc2)CCCCC1 89.1 µM, N#C/C(=C\c1ccc(O)c(O)c1)C(=O)OCCc1cccs1 39.8 µM, CCCC(=O)c1cc(O)c(O)cc1O 63.1 µM, O=C1C=CC2=C3c4cc(O)c(O)cc4CC3(O)COC2=C1O (stereo not given) 56.2 µM and 25.1 µM, CCCCCCCCCCCCCCCC[n+]1ccc(C)c2ccccc21 63.1 µM, C=CC(C)(C)c1[nH]c2ccccc2c1C1=C(O)C(=O)C(c2c[nH]c3c(CC=C(C)C)cccc23)=C(O)C1=O 56.2 µM, Cc1cc(-c2ccc(N=Nc3ccc4c(S(=O)(=O)O)cc(S(=O)(=O)O)c(N)c4c3O)c(C)c2)ccc1N=Nc1ccc2c(S(=O)(=O)O)cc(S(=O)(=O)O)c(N)c2c1O 20 µM and 50.1 µM and 31.6 µM, CN(C)c1ccc(/C=C/c2ccnc3ccc4ccccc4c23)cc1 100 µM, CCCCCCCCCCCCCCCCC(C(=O)O)C(O)(CC(=O)O)C(=O)O (stereo not given) 35.5 µM, CCCCCCCCCCCCN1[C@@H](CC(=O)O)c2cc(C(F)(F)F)ccc2S1(=O)=O 89.1 µM, CCOc1nc2cccc(C(=O)OC(C)OC(=O)OC3CCCCC3)c2n1Cc1ccc(-c2ccccc2-c2nn[nH]n2)cc1 (stereo not given) 89.1 µM

Activity change, negative = inhibition, inactive:
Cc1c(C(=O)N(C)C(C)C)sc2ncnc(NCCCN3CCOCC3)c12 14.4%, COc1cccc(Cn2c(=O)c(-c3ccc(F)c(F)c3)nc3cncnc32)c1 -1.99%, COc1ccccc1CCn1c(=O)cnc2cncnc21 9.6%, CCCCCCCC/C=C\C/C=C\C/C=C\CCCC(=O)O 9.96% [at 15.3 µM], CCCCCCCCCCCC[n+]1ccc(C)c2ccccc21 -26.9%, N#C/C(=C\c1ccc(O)c(O)c1)C(=O)c1ccc(O)c(O)c1 -6.35% [at 75.8 µM], Cc1cccc2[nH]cc(/C=C3/C=Nc4ccccc43)c12 -26.7%, COc1cc(OC)c(OC)cc1CN1CCC(n2cc(C(=O)N3CCCCC3)nn2)CC1 4.84%, CC(NNC(=O)c1ccccc1)c1ccccc1 (stereo not given) 13.5%, COc1cccc(Nc2ncc3nc(-c4ccccc4)c(=O)n(Cc4cccs4)c3n2)c1 18.4%, COc1ccc(CN2CCC(n3cc(C(=O)N4CCCC4)nn3)CC2)c(OC)c1C 13%, CN1[C@@H]2CCC[C@@H]1CC(NC(=O)c1nn(C)c3ccccc13)C2 (stereo not given in full) 27.2%, COc1cc(=O)n2c(c1C(=O)N(C)Cc1nonc1C)CCN(Cc1ccc(F)cc1)CC2 -0.441%, COc1ccc(-c2nc3cnc(N4CCN(C)CC4)nc3n(-c3ccc(OC)cc3)c2=O)cc1 19%, COc1ccc(C(C)=O)cc1 18.3%, COc1cc(C)c(CN2C[C@H](Sc3ccccn3)C[C@H]2C(=O)N(C)C)cc1C -9.09%, CC(Oc1ccccc1)C(=O)NCC1Cc2cc(F)cc(-c3ccccn3)c2O1 (stereo not given) 0.154%, Cc1ncc2c(c1CNC(=O)c1ccc3c(c1)OCO3)CCN(C(=O)c1scc3c1CCCC3)C2 15.5%, CCCCCCCCCCCCCC[N+](C)(C)C 19.7%, CS(=O)(=O)Nc1cccc(-c2nccc(NCc3cccs3)n2)c1 -14.7%, c1ccc2c(N3CCCCCC3)nc(CN3CCCCC3c3nccs3)nc2c1 (stereo not given) 11.8%, CN(CCOc1ccc(CC2SC(=O)NC2=O)cc1)c1ccccn1 (stereo not given) 16.9%, COc1ccc(C2OC3C(CO)OC(n4cnc5c(=O)[nH]c(N)nc54)C3O2)cc1 (stereo not given) 9.03%, Cc1cccc(/C=C/c2cccs2)n1 12.7%, CCCCCCCCCCC/C=C\C/C=C\CCCC(=O)O -8.31% [at 15.3 µM], COc1cccc(CN2Cc3cccc4c3[C@H](C=CC4)CC2=O)c1 -0.201%, Fc1ccc(Nc2ccnc(-c3ccc4c(c3)OCO4)n2)cc1 -16.5%, CC(C)c1c(C(=O)NCC(C)(C)N2CCOCC2)cnn1-c1nccc(-c2ccccc2F)n1 5.19%, O=C(Nc1nccs1)[C@@H]1CC=C[C@@H]2CCN(Cc3ccccc3)C(=O)[C@@H]21 7.38%

From PubChem BioAssay AID1645882 (National Center for Advancing Translational Sciences (NCATS), 2021)
